# Assay results from the supplement of paper PMC11417369.
# ± gives the standard deviation of the averaged measurements. The full ranking holds about 25,000 sequences; the median of “ln(normalized median fluorescence intensity)” is about 8.6, and the highest 2% start at about 10. Shown is part of a subset that was picked to be rich in the highest values.
# Test system: PfAP2-EXP AP2 domain (GST-tagged)
# Experiment: gcPBM binding intensity (ln(normalized median fluorescence intensity)); higher = stronger DNA binding
# Method in brief: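 In this array assay, P. falciparum DNA-binding domains with a GST tag, expressed in E. coli, were applied for 1 h to primer-extended double-stranded 36-bp intergenic genomic probes and negative controls on an Agilent 4 × 180k array. Bound protein was visualised with Alexa488 anti-GST antibody at 488 nm. Binding intensity is the highest Masliner-normalised natural-log median intensity across replicate spots of either probe orientation.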
row,Sequence,gcPBM binding intensity (ln)
1,TGTATAAGGTTTTTACGTTTTGAAGGATGTATTGTT [CACACA_negctrl_site1245],8.59 ± 0.6
2,TTCTTAATATTGCATGCACACTATATAATAATTGAA [CACACA_site4720],10.41 ± 0.057
3,ACATATTAAAATATATGTACATAAAATATGAAAAAA [XGTACX_site5869],8.82 ± 0.3
4,CTTTGTAGTTGGTCCACACACATATCTGGAAGAATA [CACACA_site4834],8.54 ± 0.39
5,ATATTTGCCCAAGATAGTACATATATATATATATAT [XGTACX_site7756],10.2 ± 0.24
6,TATATATTATATATATGTACTTATTTATTAATTTAT [XGTACX_site5253],8.29 ± 0.25
7,ATAAATAAAACAACAGTGCAATAAAATTAGTTGAGG,9.035 ± 0.021
8,AAAAAAAAAATATATATATATATATATATATATATA [GTGCAC_negctrl_site467],9.95 ± 0.53
9,TATATATATATATATACATGCATTTCTCATGTACAT [TGCATGCA_site621],10.2 ± 0.33
10,TATAATATAAAATATGCACACATTGGAATGGGAGAA [CACACA_site3746],8.97 ± 0.35
11,AAAAATAAAAAAAGCACACACATATATATATATATA [CACACA_site1885],10.2 ± 0.28
12,TGGAAAATTATTAACACACACATATAAATATATATA [CACACA_site46],8.4 ± 0.45
13,ATAAAATGAACCTTTTGTACATATATATATATATAT [XGTACX_site4610],10.1 ± 0.57
14,AAAAAAAGAAATAATAAAAAATATATATATATATAT [GTGCAC_negctrl_site702],10.1 ± 0.44
15,TTATATATTTTTATGTGTACTTATATATATATATAT [XGTACX_site6211],10 ± 0.13
16,TAAAATGTAATCTGAACACACATATTTTTTTAATAT [CACACA_site1768],8.12 ± 0.52
17,TATATATATATATATACACACACACCCATATATATA [CACACA_site8812],10.3 ± 0.3
18,ATAATATTATTATAATGTACATATTTCGATATAAAT [XGTACX_site8808],8.61 ± 0.42
19,TTGTTTCTTAAATTATTTATTTTATATTAAAAAAAA [XGTACX_negctrl_site224],8.31 ± 0.46
20,ATATAAATAATATAAATACACACTAAAAAAAATATA [CACACA_site542],8.72 ± 0.51
21,TAACAAAACATAGATTGTACATATTATAAATGTATA [XGTACX_site1543],8.46 ± 0.38
22,AACCATTGGGAAAGGGTGCACATATATATATATATA,10.8 ± 0.35
23,ATATATATATATATATGTACATATATATATGTATAT [XGTACX_site3959],10.2 ± 0.33

row,Sequence,gcPBM binding intensity (ln)
1,TTTATATATATAAATATGTAGATAACAATATTCTGA [TGCATGCA_negctrl_site554],8.16 ± 0.44
2,TATATTTATTTATACACATGCATATTTTAAGGGCTC [TGCATGCA_site885],8.72 ± 0.4
3,AAAATAATAATAGGCACACATATATATATATATATA [CACACA_site2058],10.1 ± 0.33
4,AATAAATAAATAAGTACACACATATAAATATAAATA [CACACA_site6271],8.69 ± 0.27
5,TATTTTTATTTTTAAACCATATATATATATATATAT [CACACA_negctrl_site1560],10.3 ± 0.23
6,TATTAATTTTTATTATGTACATAAATAATTTATATT [XGTACX_site5456],8.39 ± 0.28
7,TTTGTGTAAAGAATCAGTACATATAATATATATATA [XGTACX_site1972],9.34 ± 0.33
8,ATTATATATACATATACACACATACGTACATACATA [CACACA_site9194],8.8 ± 0.4
9,TTTTAAATAATTCGTAATTATAATTATGGAAAAAAG [CACACA_negctrl_site152],8.43 ± 0.48
10,TATATTTATAGGTACACACACACATATAAATAAATA [CACACA_site6345],8.65 ± 0.37
11,AAGTTTTTTTCTTTTTTTCTCTCTTTTTTTTTTTTT [XGTACX_negctrl_site613],8.19 ± 0.51
12,TACCTATACAGACACACACACACACGCCCACAAAAA [CACACA_site6375],8.77 ± 0.35
13,AAACAAATATATATATGTACTTATAAAAAAAAAAAT [XGTACX_site2211],8.54 ± 0.45
14,CCAAATTTATAAAGAACACACACATATATATATATA [CACACA_site7900],9.99 ± 0.4
15,TAAACCAAAAAAAGTAGTACAAATATTATAAAAAAA [XGTACX_site8497],8.69 ± 0.39
16,AAATTGGTTCATCAATGTACATGTAAAATAAATCAA [XGTACX_site4795],8.88 ± 0.46
17,TATATTAGAAGAAATTCACACATTCATGTAATCTTA [CACACA_site4706],8.07 ± 0.33
18,TTTTTTAAATTTAAAGTGCATTATTATATATTTGTA,8.65 ± 0.15
19,ATATTTAAATGGATCACACATATATATATATATATA [CACACA_site5255],10.3 ± 0.3
20,CTTCCTTAGGAATGTACACACATATATAATATGTTG [CACACA_site461],8.53 ± 0.4
21,AAAATCTAGGTATTTATACACACTAAAATAATATAC [CACACA_site623],8.52 ± 0.3
22,AACATATACACGAACACACACACATATAAATAAATA [CACACA_site6380],8.74 ± 0.56
23,TATAAATATAAATACACACACACACGCCAAAGCGTA [CACACA_site6181],8.49 ± 0.36

row,Sequence,gcPBM binding intensity (ln)
1,ATATATATATATATGTGTACTTATATATTTAAAAAA [XGTACX_site1761],10 ± 0.27
2,TATAAATGATTAATTTGTACATATTTTACTTAATTG [XGTACX_site5271],8.18 ± 0.37
3,GGGGACGCGGGTGGGGGTACTCACACTATGCAAAAT [XGTACX_site7745],10.3 ± 0.4
4,ATATTTTATTTATATACACACACATATATATATTAT [CACACA_site8177],8.79 ± 0.47
5,TTTTCTTTTAAACATATATATATATATATATATATA [XGTACX_negctrl_site559],10.4 ± 0.23
6,CATATATACACATACACACACACACGGACACGCACA [CACACA_site6910],8.87 ± 0.53
7,AAGAACAAACAAAATAGTACAATATATATATATATA [XGTACX_site4258],10 ± 0.28
8,TTTTCCAGTAAATATTTTTTTATAATATTTATATAT [CACACA_negctrl_site387],8.3 ± 0.4
9,TAGCTCGTTCGGAGCACACACATATAAATAAATATA [CACACA_site7002],8.38 ± 0.52
10,AAAAAAAAAAAATATACACACACATATATATATATA [CACACA_site9123],10 ± 0.45
11,AAAAAAATAAATAAATGTACATATATAAAACATTGT [XGTACX_site2136],8.87 ± 0.33
12,TTCACTTTTTTTTTTTTTTTTTTTTTTTTTTTTATT [GTGCAC_negctrl_site350],8.07 ± 0.56
13,CTCATAATTTCTGAACGTACGTATTTCTCATTTTTA [XGTACX_site7296],8.83 ± 0.44
14,ATATATATATATATATATATAATTTTTTTTGTTTTT [TGCATGCA_negctrl_site453],10.3 ± 0.3
15,ATATATATATATATATGTACATATGTTTGTTTCCGC [XGTACX_site5167],10.3 ± 0.21
16,ATTATATATAAACACACACACATGCATGCACATATA [CACACA_site4237],10 ± 0.26
17,TCTATAAAGGAATATACACACATATATATATATATA [CACACA_site410],10 ± 0.26
18,TTATTCTTTAACTAAAATTATATATATATATTATAC [CACACA_negctrl_site1597],8.38 ± 0.34
19,AAAAAAAAAAAACATACACACATACATACAGATATA [CACACA_site4681],8.5 ± 0.64
20,TATTGTATCCTTAATGCATGCACCAAATAAAAAAAG [TGCATGCA_site541],10.21 ± 0.064
21,TATATATATATATAATGTACATATATATAATATACA [XGTACX_site1552],10.1 ± 0.27
22,AATATAAGAATATATACACACATAAATACATACATA [CACACA_site4128],8.6 ± 0.31
23,ATTTTTTTTTTTTTTTTGGGGGGGTATACTTTTAAA [CACACA_negctrl_site1020],11.2 ± 0.18

row,Sequence,gcPBM binding intensity (ln)
1,TGTAGTCTGGAGAAAAGTACATAGTATCTGGTAACC [XGTACX_site2025],8.62 ± 0.38
2,AATGTTTTTGTGAGATGTATAAATTTTATTTTATTT [XGTACX_negctrl_site413],8.38 ± 0.38
3,TTAGATATAATATATACACACCAACGAACGAAGAAA [CACACA_site4763],9.12 ± 0.54
4,AAAAATATAACCGTTACACACAAAATAATATGAGAA [CACACA_site3773],8.72 ± 0.43
5,ATAAAAAAAAATATATGTACATATATAAATTGATAT [XGTACX_site7409],8.73 ± 0.42
6,AATAAAAATAAAAATTGTACACTTTTTTAATATTTA [XGTACX_site892],8.11 ± 0.25
7,ATTTTTTTCTTAGGAGTGCACTTATATTTATTTTAT,9.12 ± 0.11
8,AGCAAAAATTAAATAAATAAATATATATATATATAT [TGCATGCA_negctrl_site449],10.2 ± 0.63
9,ATATATATATATATATGTACATATATATATTATATT [XGTACX_site6303],10 ± 0.62
10,GTTATATTTAAAATAGTGCAATAAAAATAATAATAT,8.89 ± 0.2
11,TAGATACATACACGCACACACATATATAAATAAATA [CACACA_site6157],8.69 ± 0.49
12,TTTTAATAATATGGATGTACATAAAAATAAATAAAT [XGTACX_site7937],9.04 ± 0.38
13,AAAATAATGTATATATGTACATATAAATATATATAT [XGTACX_site8081],9.32
14,AATAAATACACATACACACACGACGCTAGTATATGT [CACACA_site6627],8.29 ± 0.4
15,AAATAAAAATTACAAGCATGCATTTTCCTATTTGCA [TGCATGCA_site861],8.56 ± 0.46
16,TATATTATATTTTTATGTACATATATGTTTTTTTTT [XGTACX_site8239],8.52 ± 0.092
17,ATGTTCTTTAAAACCACACACCCCCCAACCCCCCTC [CACACA_site2373],10.6 ± 0.13
18,GTAAATACACATATGTGTACATATATATATATATAT [XGTACX_site3696],10.2 ± 0.35
19,CACCCACACCAACACACACACATATATATATATATA [CACACA_site362],10.4 ± 0.2
20,ATAAATCTACACCGCACACAAAAACAACAAATATTA [CACACA_site5396],8.64 ± 0.58
21,ATATGTGTTAAAAATGCACACAAAAAAATATACATA [CACACA_site7988],8.69 ± 0.49
